Data published in PubChem BioAssay (NCATS).
Records with an inconclusive call do not appear. Active and inactive are the calls of the source. Calls follow the shape of the dose curve; as a rule, active = well fitted cell-killing curve with a large enough effect; inconclusive = small, poorly fitted or top-dose-only effect, or effect the other way; inactive = no such curve, though single readings can be large or run the other way.

experiment: Quantitative High-Throughput drug screen in 47 multiple myeloma cell lines against the NCATS MIPE library collection: Delta47_JCRB cell viability assay (AID 1918925; also: nearly all actives have a fitted effect of over 45% in size); conditions: Delta47 myeloma viability, CellTiter-Glo ATP, 48 h; series mostly up to 45.8 µM
Description: PI: Beverly A. Mock Ph.D.
Laboratory of Cancer Biology and Genetics,
Center for Cancer Research, National Cancer Institute,
National Institute of Health, Bethesda, Maryland
Drug resistance and disease progression are common in multiple myeloma (MM) patients, underscoring the need for new therapeutic combinations. […] We hypothesized that effective combinations would reduce MYC expression and enhance p16 activity. […] These preclinical data identify potentially useful drug combinations for evaluation in drug-resistant MM and reveal potential mechanisms of combined drug sensitivity.
Described herein is the primary MIPE qHTS used to cherrypick compounds. Validated compounds were then further tested for potential synergistic activiy.
[1] Peat TJ, Gaikwad SM, Dubois W, Gyabaah-Kessie N, Zhang S, Gorjifard S, Phyo Z, Andres M, Hughitt VK, Simpson RM, Miller MA, Girvin AT, Taylor A, Williams D, D'Antonio N, Zhang Y, Rajagopalan A, Flietner E, Wilson K, Zhang X, Shinn P, Klumpp-Thomas C, McKnight C, Itkin Z, Chen L, Kazandijian D, Zhang J, Michalowski AM, Simmons JK, Keats J, Thomas CJ, Mock BA. Drug combinations identified by high-throughput screening promote cell cycle transition and upregulate Smad pathways in myeloma. Cancer Lett. 2023 Aug 1;568:216284. doi: 10.1016/j.canlet.2023.216284. Epub 2023 Jun 24. PMID: 37356470; PMCID: PMC10408729.
SEQUENCE No. (e.g., 1, 2, 3, etc.); […] (e.g., Cells, Incubation, Reagent, etc.); VALUE and DESCRIPTION.
1; Cells; 5 uL; white, solid bottom 1536-well Greiner assay plate.
2; Compounds; 23 nL; Kalypsis pin tool (Wako USA) equipped with a 1536-well pin head to transfer to the assay plates.
3; Incubation; 48 hours; 37C incubation.
4; Reagent;5uL; CellTiter Glo (Promega).
5; Detector; 425V; Luminescence; Viewlux PerkinElmer.
NOTES (numbers refer to Sequence numbers above)
1. The cell-based screening methods employed in this study were like those previously published. Briefly, the corresponding myeloma cell lines were screened in 1,536-well plates with 500 cells, 5-uL per well for inhibition of cell viability (assessed by measuring ATP levels with CellTiterGlo).
2. NCATS MIPE 4.0 library of approved and investigational drugs were added using the Kalypsis pin tool. Wells treated with DMSO only for 100% viability and media only wells for 0% viability were used as controls.
3. The assay plates were covered and incubated for 48 hours in a 37C, 5% CO2 incubator with controlled humidity.
4. After 48 hours, CellTilter-GloTM luminescent substrate mix (Promega) reagent was added to the assay plate and plates we incubated for 5 min at room temperature.
5. Signal was measured as median relative luminescence units on a ViewLux (PerkinElmer) multiplate reader.
[1] Heske CM, Davis MI, Baumgart JT, Wilson K, Gormally MV, Chen L, Zhang X, Ceribelli M, Duveau DY, Guha R, Ferrer M, Arnaldez FI, Ji J, Tran HL, Zhang Y, Mendoza A, Helman LJ, Thomas CJ. Matrix Screen Identifies Synergistic Combination of PARP Inhibitors and Nicotinamide Phosphoribosyltransferase (NAMPT) Inhibitors in Ewing Sarcoma. Clin Cancer Res. 2017 Dec 1;23(23):7301-7311. doi: 10.1158/1078-0432.CCR-17-1121. Epub 2017 Sep 12. PMID: 28899971; PMCID: PMC6636827.
Potency is read from the fitted curve at half-maximal effect.

| Structure (SMILES) | Potency |
| --- | --- |
| Cc1c(C(=O)Nc2ccc(N3C[C@@H](C)O[C@@H](C)C3)nc2)cccc1-c1ccc(OC(F)(F)F)cc1 | 4.69 µM (active) |
| C[C@@H]1C[C@H]2[C@@H]3CCC4=CC(=O)C=C[C@]4(C)[C@@]3(F)[C@@H](O)C[C@]2(C)[C@@]1(O)C(=O)CO | inactive |
| CC(=O)OCC(=O)[C@@]12OC(C)(C)O[C@H]1C[C@H]1[C@@H]3C[C@H](F)C4=CC(=O)C=C[C@]4(C)[C@@]3(F)[C@@H](O)C[C@@]12C | inactive |
| COc1c(C)cnc(Cn2cnc3c(Cl)nc(N)nc32)c1C | 0.264 µM (active) |
| Cc1ccc(S(=O)(=O)OCC(=O)Nc2ccc(C(=O)O)c(O)c2)cc1 | 16.6 µM (active) |
| Cc1nc(C(=O)NCC(=O)O)c(O)c2ccc(Oc3ccccc3)cc12 | inactive |
| CCC(c1ccc(O)cc1)C(CC)c1ccc(O)cc1 (stereo not given) | 0.0026 µM (active) |
| CNC(=O)c1cc(COc2nnc(Nc3ccc(Cl)cc3)c3ccoc23)ccn1 | inactive |
| OC[C@H]1O[C@@H](O[C@H]2[C@@H](O)[C@@](O)(CO)O[C@@H]2CO)[C@H](O)[C@@H](O)[C@@H]1O | inactive |
| CCOC(=O)[C@@H](N)CCC(=O)N[C@@H](CSCc1ccccc1)C(=O)N[C@@H](C(=O)OCC)c1ccccc1 | 26.4 µM (active) |
| Cc1cnc(CNC(=O)c2c(=O)c3ccc(N4CCCN(C)CC4)nc3n3c2sc2ccccc23)cn1 | 0.457 µM (active) |
| CN1[C@H]2CC[C@H]1CC(OC(=O)c1c[nH]c3ccccc13)C2 (stereo not given in full) | 4.18 µM (active) |
| NS(=O)(=O)c1cc(Cl)c(Cl)c(S(N)(=O)=O)c1 | inactive |
| CC(=O)N1CCN(c2ccc(OCc3nn(C)c(C)c3-c3cccc4c(CCCOc5cc(C)c(Cl)c(C)c5)c(C(=O)O)n(Cc5cccnc5)c34)cc2)CC1 | 4.69 µM (active) |
| CNC(=O)[C@H](Cc1ccccc1)NC(=O)[C@H](CC(C)C)[C@H](CSc1cccs1)C(=O)NO | 18.7 µM (active) |
| CON(C)C(=O)N1N=C(c2cc(F)ccc2F)S[C@]1(CCCN)c1ccccc1 | inactive |
| CC(C)CNc1ccnc(NCc2csc(-c3ccccc3)n2)n1 | 2.35 µM (active) |
| Oc1cc(O)cc(C=Cc2ccc(O)c(O)c2)c1 | 4.69 µM (active) |
| N=C1SC(=Cc2ccc(-c3ccc4c(c3)C(=O)NC4=O)o2)C(=O)N1c1ccc(Br)cc1 | inactive |
| Cc1ccc(NC(=O)c2ccc(CN3CCN(C)CC3)cc2)cc1Nc1nc(-c2cccnc2)cs1 | 6.62 µM (active) |

| Structure (SMILES) | Potency |
| --- | --- |
| CCCCCCCCCCCCCC(=O)N[C@H](CO)[C@H](O)c1ccc([N+](=O)[O-])cc1 | 18.7 µM (active) |
| CN1CCc2c(n(Cc3ccc(C(=O)NO)cc3)c3ccccc23)C1 | 20.9 µM (active) |
| COc1cc([C@H]2Oc3cc([C@H]4Oc5cc(O)cc(O)c5C(=O)[C@H]4O)ccc3O[C@H]2CO)ccc1O | 13.2 µM (active) |
| Cc1cccc(-c2[nH]c(C(C)(C)C)nc2-c2ccc3c(c2)OCO3)n1 | 1.32 µM (active) |
| CC[C@H](C)C(=O)O[C@H]1C[C@H](O)C=C2C=C[C@H](C)[C@H](CC[C@@H](O)C[C@@H](O)CC(=O)O)[C@H]21 | inactive |
| N[C@@H](CC(=O)N1CCn2c(nnc2C(F)(F)F)C1)Cc1cc(F)c(F)cc1F | inactive |
| CN1C(=O)C(Cc2c[nH]c3ccccc23)NC1=S (stereo not given) | inactive |
| O=C(c1ccc(C=Cc2n[nH]c3ccccc23)cc1)N1CCNCC1 | 3.32 µM (active) |
| CCC(=O)NCC[C@@H]1CCc2ccc3c(c21)CCO3 | inactive |
| Nc1[nH]nc2nnc(-c3c(-c4ccccc4)nn4ccccc34)cc12 | 4.69 µM (active) |
| CCOc1ccccc1N=Nc1c(C)[nH]n(-c2nc(-c3ccccc3)cs2)c1=O | inactive |
| CCNC(=O)c1noc(-c2cc(C(C)C)c(O)cc2O)c1-c1ccc(CN2CCOCC2)cc1 | 0.0662 µM (active) |
| CCOC(=O)[C@H](CCc1ccccc1)N[C@@H](C)C(=O)N1CCCC1C(=O)O (stereo not given in full) | inactive |
| COc1ccc(-c2cc(=O)c3c(O)cc(O[C@@H]4O[C@H](CO[C@@H]5O[C@@H](C)[C@H](O)[C@@H](O)[C@@H]5O)[C@@H](O)[C@H](O)[C@@H]4O)cc3o2)cc1O | 14.8 µM (active) |
| Cc1c(-c2cccc3c(CCCOc4cccc5ccccc45)c(C(=O)O)n(Cc4cccnc4)c23)c(COc2ccc(N3CCN([S+](=O)([O-])N(C)C)CC3)cc2)nn1C | 14.8 µM (active) |
| CCOC(=O)[C@H]1O[C@H]1C(=O)N[C@@H](CC(C)C)C(=O)NCCC(C)C | inactive |
| Cc1ccc2c(c1)C(=O)[C@]1(O)CCN(c3ccccc3)C1=N2 | inactive |
| O=C1NC(=O)C(c2cnc3ccccn23)=C1c1cn2c3c(cccc13)CN(C(=O)N1CCOCC1)CC2 | 1.05 µM (active) |
| CC(O)=C(C#N)C(=O)Nc1ccc(C(F)(F)F)cc1 | 18.7 µM (active) |
| C[C@H]1[C@H](O)O[C@@H]2O[C@@]3(C)CC[C@@H]4[C@H](C)CC[C@@H]1[C@@]24OO3 | 5.9 µM (active) |
